Measurements reported in PubChem BioAssay (NCI).
This is part of a sample that, as a whole, favours compounds with a hit. Of some 83,000 tested, about 20% had one in any assay.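 The test compound was applied at a single concentration to cells in 96-well plates for 48 hours, and percent growth was recorded.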 Calls of active or inactive are those of the source. The calls were made as follows: active = growth percent below 10; inactive = the rest.

How the values were obtained:
Test in all cases: NCI-60 one-dose screen, 48 h (100 = growth as untreated, 0 = no growth, -100 = all killed)
Settings in all cases: 10 µM unless noted
HT29 colon = system: HT29 colon
SNB-75 CNS = system: SNB-75 CNS
SNB-19 CNS = system: SNB-19 CNS
SK-MEL-5 melanoma = system: SK-MEL-5 melanoma
UACC-62 melanoma = system: UACC-62 melanoma
LOX IMVI melanoma = system: LOX IMVI melanoma
SK-MEL-28 melanoma = system: SK-MEL-28 melanoma
SK-MEL-2 melanoma = system: SK-MEL-2 melanoma
EKVX NSCLC = system: EKVX NSCLC
SN12C renal = system: SN12C renal
TK-10 renal = system: TK-10 renal
ACHN renal = system: ACHN renal
CAKI-1 renal = system: CAKI-1 renal
A498 renal = system: A498 renal
CCRF-CEM leukemia = system: CCRF-CEM leukemia
SR leukemia = system: SR leukemia
PC-3 prostate = system: PC-3 prostate
UO-31 renal = system: UO-31 renal
MOLT-4 leukemia = system: MOLT-4 leukemia
U251 CNS = system: U251 CNS

Measured: growth

OCc1nnn(-c2ccccc2)c1CO
inactive: HT29 colon 103% | SNB-75 CNS 94.8% | SNB-19 CNS 115% | SK-MEL-5 melanoma 107% | UACC-62 melanoma 101% | LOX IMVI melanoma 100% | SK-MEL-28 melanoma 128% | SK-MEL-2 melanoma 113% | EKVX NSCLC 121% | SN12C renal 102% | TK-10 renal 121% | ACHN renal 107% | CAKI-1 renal 111% | A498 renal 101% | CCRF-CEM leukemia 102% | SR leukemia 104%

Fc1ccc(-c2nnc(/C=C/c3cn(-c4ccccc4)nc3-c3ccccc3)o2)cc1
inactive: HT29 colon 88.5% | SNB-75 CNS 88.2% | SNB-19 CNS 108% | PC-3 prostate 95.2% | SK-MEL-5 melanoma 105% | LOX IMVI melanoma 83.5% | SK-MEL-28 melanoma 98.9% | EKVX NSCLC 103% | SN12C renal 84.1% | UO-31 renal 84.1% | ACHN renal 90.9% | CAKI-1 renal 84.3% | A498 renal 111% | CCRF-CEM leukemia 97.1% | MOLT-4 leukemia 99.3% | SR leukemia 65.7%

O=C(Nc1ccc(Cl)cc1Cl)Nc1ccc(-c2cccnc2)cc1N1CCC(CO)CC1
active: A498 renal 6.41% | MOLT-4 leukemia -0.573%
inactive: HT29 colon 28% | SNB-75 CNS 39.4% | U251 CNS 29.8% | PC-3 prostate 16.6% | SK-MEL-5 melanoma 27.4% | UACC-62 melanoma 26% | LOX IMVI melanoma 37.7% | SK-MEL-28 melanoma 46.6% | SK-MEL-2 melanoma 34.9% | EKVX NSCLC 50.6% | SN12C renal 30.7% | UO-31 renal 17% | TK-10 renal 52.8% | ACHN renal 41.1% | CAKI-1 renal 25.5% | CCRF-CEM leukemia 17.8%

Nc1ccc(C2=NN(c3ccccc3)C(c3ccc(Cl)cc3)C2)cc1 (stereo unspecified)
active: SR leukemia 2.52%
inactive: HT29 colon 19.5% | SNB-75 CNS 72.8% | SNB-19 CNS 78.1% | PC-3 prostate 80.9% | UACC-62 melanoma 89.5% | SK-MEL-28 melanoma 105% | SN12C renal 76.9% | UO-31 renal 55.1% | TK-10 renal 74.2% | ACHN renal 82.1% | CAKI-1 renal 80.9% | A498 renal 74.7% | CCRF-CEM leukemia 64.2% | MOLT-4 leukemia 62.4%

Oc1[nH]c2ccc(Cl)cc2c1/C=c1/ccc2c(c1)N=C(c1ccc(C(F)(F)F)cc1)N=2
inactive: HT29 colon 42.2% | SNB-75 CNS 15.8% | SNB-19 CNS 77% | SK-MEL-5 melanoma 63.4% | UACC-62 melanoma 61.6% | LOX IMVI melanoma 34.2% | SK-MEL-28 melanoma 45.8% | SK-MEL-2 melanoma 63.3% | EKVX NSCLC 87.4% | SN12C renal 88.3% | TK-10 renal 88.4% | ACHN renal 57% | CAKI-1 renal 54.3% | A498 renal 95.4% | CCRF-CEM leukemia 15.5% | MOLT-4 leukemia 21.3% | SR leukemia 25.9%

COc1ccc2c(c1)C(=O)c1c-2c(OCCN(C)C)nc2cc(OC)ccc12
inactive: SNB-75 CNS 31.6% | PC-3 prostate 10.1% | SK-MEL-28 melanoma 29.7% | SK-MEL-2 melanoma 30.9% | EKVX NSCLC 20.6% | SN12C renal 22.6% | TK-10 renal 28.5% | A498 renal 38.4% | CCRF-CEM leukemia 13.7%
active: HT29 colon -43.6% | U251 CNS -68.7% | SK-MEL-5 melanoma -48.6% | UACC-62 melanoma 7.14% | LOX IMVI melanoma -89.2% | UO-31 renal -43.7% | ACHN renal -78.6% | CAKI-1 renal 9.1% | MOLT-4 leukemia -7.63% | SR leukemia -29.2%

COc1ccc2c3c(c(OCCCN(C)C)nc2c1)-c1ccc(Cl)cc1C3=O
inactive: SNB-75 CNS 53% | SK-MEL-5 melanoma 39.2% | SK-MEL-2 melanoma 72.5% | EKVX NSCLC 21.3% | SN12C renal 32.6% | TK-10 renal 11.2% | CAKI-1 renal 29.5% | A498 renal 60.9%
active: HT29 colon -80.8% | U251 CNS -84.9% | PC-3 prostate -19.5% | UACC-62 melanoma -49% | LOX IMVI melanoma -93.3% | SK-MEL-28 melanoma -74.2% | UO-31 renal -72.3% | ACHN renal -75.5% | CCRF-CEM leukemia -39.7% | MOLT-4 leukemia -17.2% | SR leukemia -32.7%

C=C1CC[C@@H]2[C@](C)(COC(C)=O)[C@H](OC(C)=O)CC[C@@]2(C)[C@@H]1CC(Nc1ccc(S(=O)(=O)Nc2cc(C)on2)cc1)C1=CCOC1=O (stereo partly specified)
inactive: SNB-75 CNS 59.4% | U251 CNS 30% | PC-3 prostate 70.8% | SK-MEL-5 melanoma 44.1% | UACC-62 melanoma 19.8% | SK-MEL-28 melanoma 38.1% | SK-MEL-2 melanoma 63% | EKVX NSCLC 81.9% | SN12C renal 31.8% | UO-31 renal 56.9% | TK-10 renal 58.4% | ACHN renal 19.5% | CAKI-1 renal 44% | A498 renal 98.6%
active: HT29 colon -11% | LOX IMVI melanoma -72.7% | CCRF-CEM leukemia -19.1% | MOLT-4 leukemia -7.86% | SR leukemia 1.4%

CCN(CC)CCNc1ccc(Cl)cc1Cl
inactive: HT29 colon 101% | SNB-75 CNS 98.5% | U251 CNS 102% | PC-3 prostate 97.3% | SK-MEL-5 melanoma 103% | UACC-62 melanoma 112% | LOX IMVI melanoma 102% | SK-MEL-28 melanoma 118% | SK-MEL-2 melanoma 108% | EKVX NSCLC 113% | SN12C renal 113% | UO-31 renal 87.3% | TK-10 renal 103% | ACHN renal 113% | CAKI-1 renal 94.6% | A498 renal 103% | CCRF-CEM leukemia 104% | MOLT-4 leukemia 95.9% | SR leukemia 95.1%

COc1cc2c(C#N)n3c(c2cc1OC)C(=O)C(c1ccccc1)Oc1ccccc1-3 (stereo unspecified)
inactive: HT29 colon 50.2% | SNB-75 CNS 52.5% | SNB-19 CNS 41.1% | PC-3 prostate 33.4% | SK-MEL-5 melanoma 25.5% | LOX IMVI melanoma 22.2% | SK-MEL-28 melanoma 93.3% | SK-MEL-2 melanoma 64.8% | SN12C renal 37.2% | ACHN renal 54.3% | CAKI-1 renal 65.6% | A498 renal 52.4% | CCRF-CEM leukemia 17.1% | MOLT-4 leukemia 63.4% | SR leukemia 12.5%

O=C(/C(=N/O)S(=O)(=O)c1ccccc1)c1cccs1
inactive: HT29 colon 107% | SNB-75 CNS 92.6% | SNB-19 CNS 100% | PC-3 prostate 97.7% | UACC-62 melanoma 104% | SK-MEL-28 melanoma 111% | SN12C renal 101% | UO-31 renal 96.8% | TK-10 renal 89.5% | ACHN renal 112% | CAKI-1 renal 103% | A498 renal 103% | CCRF-CEM leukemia 98.5% | MOLT-4 leukemia 104% | SR leukemia 85.9%

CCCC[N+](CCCC)=c1ccc2nc3c(C)cc(N(CC)CC)cc3sc-2c1
active: HT29 colon -68.6% | SNB-75 CNS -0.166% | U251 CNS -11.3% | PC-3 prostate -13.9% | SK-MEL-5 melanoma -96.9% | UACC-62 melanoma -35.7% | LOX IMVI melanoma -70.4% | SK-MEL-28 melanoma -2.53% | SK-MEL-2 melanoma -51% | EKVX NSCLC 4.13% | SN12C renal -3.26% | UO-31 renal 0.703% | TK-10 renal 3.75% | ACHN renal -34.1% | CAKI-1 renal -2.5% | A498 renal -5.54% | CCRF-CEM leukemia -15.7% | MOLT-4 leukemia -20.1% | SR leukemia -18.2%

CCN(CC)c1ccc(CN(CC(=O)c2ccc(Cl)c(Cl)c2)Cc2ccccc2)cc1
inactive: HT29 colon 105% | SNB-75 CNS 93% | U251 CNS 103% | PC-3 prostate 83% | SK-MEL-5 melanoma 97.9% | UACC-62 melanoma 90.9% | LOX IMVI melanoma 94.3% | SK-MEL-28 melanoma 110% | SK-MEL-2 melanoma 96.9% | EKVX NSCLC 108% | SN12C renal 101% | UO-31 renal 81.9% | TK-10 renal 117% | ACHN renal 107% | CAKI-1 renal 92.3% | A498 renal 92.1% | CCRF-CEM leukemia 97.8% | MOLT-4 leukemia 98% | SR leukemia 88.3%

O=c1[nH]c(Cl)nc2c1cnn2-c1ccccc1
inactive: HT29 colon 64.4% | SNB-75 CNS 82.9% | U251 CNS 100% | PC-3 prostate 76.6% | SK-MEL-5 melanoma 96.5% | UACC-62 melanoma 67.6% | LOX IMVI melanoma 71.7% | SK-MEL-28 melanoma 70.7% | SK-MEL-2 melanoma 103% | EKVX NSCLC 93.7% | SN12C renal 97.4% | UO-31 renal 73.2% | TK-10 renal 102% | ACHN renal 101% | CAKI-1 renal 61.6% | A498 renal 84.1% | CCRF-CEM leukemia 40.9% | MOLT-4 leukemia 47.6% | SR leukemia 32.1%

CCCCCCCCCCCCNc1ncnc2[nH]ncc12
active: SR leukemia 9.74%
inactive: HT29 colon 97.9% | SNB-75 CNS 105% | U251 CNS 87.7% | PC-3 prostate 69.7% | SK-MEL-5 melanoma 36.1% | UACC-62 melanoma 57.1% | LOX IMVI melanoma 44.6% | SK-MEL-28 melanoma 100% | SK-MEL-2 melanoma 85.9% | EKVX NSCLC 51.2% | SN12C renal 80.3% | UO-31 renal 77.7% | TK-10 renal 88.2% | ACHN renal 83.4% | CAKI-1 renal 66.2% | A498 renal 50.4% | CCRF-CEM leukemia 68.3% | MOLT-4 leukemia 65.8%

Clc1ccc2c(Nc3ccc4oc(NCCN5CCCC5)nc4c3)ccnc2c1
inactive: HT29 colon 38.1% | SNB-75 CNS 79.8% | U251 CNS 70.1% | PC-3 prostate 79.9% | SK-MEL-5 melanoma 99.1% | UACC-62 melanoma 94.2% | LOX IMVI melanoma 29.5% | SK-MEL-28 melanoma 89.6% | SK-MEL-2 melanoma 105% | EKVX NSCLC 104% | SN12C renal 83.7% | UO-31 renal 66.2% | TK-10 renal 103% | ACHN renal 98.2% | CAKI-1 renal 94.1% | A498 renal 90.6% | CCRF-CEM leukemia 70.2% | MOLT-4 leukemia 66.6%
active: SR leukemia 1.43%

COc1ccc(Nc2nccc(N3CCN(c4c5ccc(Cl)cc5nc5ccc(OC)cc45)CC3)n2)cc1
inactive: HT29 colon 44.6% | SNB-75 CNS 67.5% | SNB-19 CNS 92.2% | PC-3 prostate 57.9% | UACC-62 melanoma 76.4% | SK-MEL-28 melanoma 105% | SN12C renal 68.5% | UO-31 renal 47.5% | TK-10 renal 59.2% | ACHN renal 57.8% | CAKI-1 renal 71.5% | A498 renal 62.9% | SR leukemia 21.1%
active: CCRF-CEM leukemia 4.07% | MOLT-4 leukemia -2.31%

CC(CCC(=O)O)(NC(=O)c1ccc([N+](=O)[O-])cc1)C(=O)O (stereo unspecified)
inactive: HT29 colon 109% | SNB-75 CNS 91.6% | U251 CNS 104% | PC-3 prostate 98.4% | SK-MEL-5 melanoma 101% | UACC-62 melanoma 109% | LOX IMVI melanoma 97.1% | SK-MEL-28 melanoma 107% | SK-MEL-2 melanoma 108% | EKVX NSCLC 114% | SN12C renal 107% | UO-31 renal 86.2% | TK-10 renal 106% | ACHN renal 125% | CAKI-1 renal 108% | A498 renal 108% | CCRF-CEM leukemia 103% | MOLT-4 leukemia 93.6%
